Among all 59,000 compounds or so, about 6,500 (11%) were called active. Inconclusive results (about 15%) are left out. Rule as the data show it: active = max dye-equivalent concentration above about 10 nM; inconclusive = mostly about 1.1 nM to 9.6 nM; inactive = weaker than that. This excerpt belongs to a sample that is enriched for actives.

This assay can be described thus: qHTS Assay for Spectroscopic Profiling in A350 Spectral Region. The note with it: Compound autofluorescence, 340/450 nm, Alexa 350 dye-equivalents; stronger effect = higher value. The text has this:
NIH Molecular Libraries Screening Centers Network [MLSCN]
NIH Chemical Genomics Center [NCGC]
Occasionally, the artifactual effect may originate from the compounds own spectral or other biophysical properties which generally tend to track its assay concentration. Pre-screening/profiling the library with respect to the compounds spectral properties should help one exclude false positives early on. While the most informative fluorescent profiling data set is obtained by performing a full excitation and emission scan of each well by using a monochromator-based plate reader, such an approach is practical only on a very limited scale as scanning each well requires long time. An alternative approach, applied here, is to perform plate reader scans using selected excitation and emission wavelength pairs to generate a multidimensional relational database that correlates compound concentration and the respective relative fluorescence intensity at a given wavelength set. A standard curve of Alexa 350 (A 350) present on each plate as six-point concentration series, was used to compute a normalized fluorescence response, termed dye-equivalent concentration, for each compound at each concentration.
NCGC Assay Protocol Summary:
100 mM Tris buffer, pH 8.0
The wells in columns 1 through 4 of a Kalypsys polypropylene 1536-well compound plate were filled with standard solutions of fluorophore corresponding to the spectral region of interest. Solutions of A 350 were placed in the following wells: I1, J1: 3 mM, I2, J2: 300 uM, I3, J3: 30 uM, I4, J4: zero (DMSO), K1, L1: 3 uM, K2, L2: […], K3, L3: 300 nM, K4, L4: zero (DMSO).
Six uL of buffer were dispensed to 1536-well Greiner black plates. Compounds and dye standards (23 nL) were transferred via Kalypsys PinTool. The plates were incubated for 15 min at room temperature, and then read on ViewLux (Perkin-Elmer) High-throughput CCD imager using 340 nm and 450 nm excitation and emission filter set.
Keywords: NIH Roadmap, MLSCN, MLI, MLSMR, qHTS, NCGC, A350, A-350, Fluorescent Profiling.
(In general: qHTS replaces the single test concentration by a dilution series.)
For the molecule `COc1ccccc1CNc1ncncc1-c1cccnc1`, the max dye-equivalent concentration result was “inactive”.
Then `O=C(CN(c1ccc2c(c1)OCCO2)S(=O)(=O)c1ccccc1)Nc1ccc2c(c1)OCO2`, with “inactive”; and `Cc1nnc(N(Cc2ccco2)C(=O)c2ccno2)s1`, with “inactive”.
To `COCCn1c(=O)c(-c2cc(F)cc(F)c2)nc2cnc(N3CCNCC3)nc21` belongs 390 nM (active); to `O=C1CSC(=O)N1CCOCCN1C(=O)CSC1=O`, “inactive”.
`CSCCC1NC2(C(=O)Nc3ccc(Cl)cc32)[C@@H]2C(=O)N(C3CCCC3)C(=O)[C@H]12` (some centres undefined): the max dye-equivalent concentration result was “inactive”.
To `Cc1ccc(NC2=NC(c3ccccc3)n3c(nc(C)cc3=O)N2)cc1` (centres undefined) belongs “inactive”.
To `Cc1ccccc1N1CCN(S(=O)(=O)C[C@@]23CC[C@H](C[C@H]2NC(=O)[C@@H](N)CCS(C)(=O)=O)C3(C)C)CC1` belongs “inactive”.
As for `CC(C)C(=O)Nc1cccc(C(=O)Nc2ccc3c(c2)OCO3)c1`, the max dye-equivalent concentration result is “inactive”.
Then `COc1ccc(-n2c(SCC(=O)OC(C)C)nnc2-c2ccccn2)cc1`, with “inactive”; and `COc1ccc(-c2c3c(=O)n(C)c(=O)n(C)c3cn2NC(C)=O)cc1`, with 2600 nM (active).
Then `CCCn1c(=O)c2ccccc2n2c(SCC(=O)/C(C#N)=C(\C)N)nnc12`, with “inactive”.
Regarding `CCCc1nc(-c2ccccc2O)n(-c2ccccc2)n1`, the max dye-equivalent concentration entry is “inactive”.
`Cc1noc(C)c1-c1cc(NCc2cccnc2)ncn1`: the max dye-equivalent concentration result is “inactive”.
On to `Cc1noc(C)c1COC(=O)Cn1c(C)nc2ccccc21`, for which the max dye-equivalent concentration entry was “inactive”.
Then `Cc1ccc(F)cc1NC(=O)c1cccc(N(C)C)c1`, with “inactive”; and `CC1CCc2c(sc3c2C2=NS(=O)(=O)CCN2C=N3)C1` (centres undefined), with 29 nM (active).
Then `Cc1ccc2cc(C#N)c(SCC(=O)NCC3CCCO3)nc2c1C` (centres undefined), with “inactive”; and `COc1ccc(CC(=O)Nc2ccc3c(c2)CCC3)cc1S(=O)(=O)N1CCOCC1`, with “inactive”; and `CC(C)C(=O)N1c2ccccc2NC2=C(C(=O)CCC2)C1c1ccc(N(C)C)cc1` (centres undefined), with “inactive”.
Then `CC(=O)c1c(C)n(-c2ccc(N(C)C)cc2)c2ccc(OCC(N)=O)cc12`, with “inactive”; and `COCCCNC(=O)CSc1nc2ccc(N3CCOCC3)cc2c(=O)n1CCc1ccccc1`, with 69 nM (active).
Turning to `Cc1onc(-c2ccccc2Cl)c1C(=O)NCCn1ccc2ccccc21`, the max dye-equivalent concentration result is “inactive”.
To `CS(=O)(=O)N1CCC2(CC1)CN(Cc1cc(C(F)(F)F)cc(C(F)(F)F)c1)C2` belongs “inactive”.
Then `COc1ccccc1OCCC(=O)OCC(=O)NC(=O)NC(C)(C)C`, with “inactive”.
`Cn1c(=O)c2c(nc(OCc3cccnc3)n2Cc2ccccc2)n(C)c1=O`: the max dye-equivalent concentration entry is “inactive”.
To `O=C(Nc1cccc(OCC(=O)N2CCOCC2)c1)C1CCCCC1` belongs “inactive”; to `Cc1nnc(SCC(=O)N2CCc3ccccc32)n1-c1ccccc1`, “inactive”.
Then `O=C(c1cnccn1)N1CCC2(CCCN(Cc3ccccc3)C2)CC1`, with “inactive”.

For the origin of these results see PubChem BioAssay AID590 (National Center for Advancing Translational Sciences (NCATS), 2007).
